Consider ten compounds from PubChem BioAssay (NCI).

About 83,000 compounds went through this panel and 20% of them were active in at least one assay; those are over-represented in the sample as a whole.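 Step 1: grow cells in 96-well plates. Step 2: add test compound at a single concentration. Step 3: incubate 48 h. Step 4: record percent growth.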 A number with no mark means an inactive call. Active and inactive are the calls of the source. The calls were made as follows: active = growth percent below 10; inactive = the rest.

Common to all, as to experiment: NCI-60 one-dose screen, 48 h (100 = growth as untreated, 0 = no growth, -100 = all killed)
Conditions in all cases: 10 µM unless noted

Experiment [1] relates to HCT-15 colon.
Experiment [2] has as its system HT29 colon.
For experiment [3], the system named is SNB-75 CNS.
Experiment [4] deals with SNB-19 CNS.
Experiment [5] relates to U251 CNS.
In experiment [6] the test system is PC-3 prostate.
Experiment [7] has as its system SK-MEL-5 melanoma.
The subject of experiment [8] is UACC-62 melanoma.
Experiment [9] deals with LOX IMVI melanoma.
The subject of experiment [10] is SK-MEL-28 melanoma.
For experiment [11], the system named is SK-MEL-2 melanoma.
Experiment [12] has as its system SN12C renal.
For experiment [13], the system named is UO-31 renal.
In experiment [14] the test system is TK-10 renal.
The subject of experiment [15] is ACHN renal.
The subject of experiment [16] is CAKI-1 renal.
The test system of experiment [17] is CCRF-CEM leukemia.
Experiment [18] relates to MOLT-4 leukemia.
Experiment [19] relates to A498 renal.

Take `O=S(=O)(NCCNc1nccc(-c2c(-c3ccccc3)nc3sccn23)n1)c1ccc(O)cc1`: the growth in experiment [1] was 47.9%; in experiment [2], 21.4%; in experiment [3], 28.7%; in experiment [4], 56.5%; in experiment [5], 41.5%; in experiment [6] it was 57.9%. The growth in experiment [7] is 7.89% (active); in experiment [8] it was 52.4%; in experiment [9], 31.4%; in [10], 47.6%; in experiment [11], 49.7%; in experiment [12], 40.3%. Besides, the growth in experiment [13] was 31.4%; in [14], 62.2%; in [15] it was 25.8%; in experiment [16], 53.5%; in [17], 52.2%; in experiment [18], 28.7%.
Turning to `COc1ccc(-c2nc3sccn3c2-c2ccnc(NCCCNS(=O)(=O)c3ccc(C)cc3)n2)cc1`, the growth in [1] is 16.8%; in [2] it was 18.4%; in experiment [3] it was 77.4%; in [4] it was 71.7%; in [5], 45.1%; in experiment [6], 31.5%. Further, the growth in experiment [7] is -5.18% (active); in [8], 10.9%; in experiment [9], 11%; in [10], 41.5%; in experiment [11] it was 25.9%; in experiment [12], 36.3%. Moreover, the growth is 15.5% in experiment [13]; 66% in experiment [14]; 22.4% in [15]; 42.1% in experiment [16]; 18.9% in experiment [17]; 24.6% in experiment [18].
`CCn1c(=O)c2c(=O)c3c4c(oc3oc2c2ccccc21)C(=O)c1ccccc1C4=O`: the growth in experiment [1] was 79.6%; in [2] it was 63%; in [3], 120%; in [4], 90.2%; in [5] it was 57.7%; in [6], 42.4%. For the same compound, the growth was 67.4% in experiment [7]; 64% in [8]; 32.4% in experiment [9]; 107% in experiment [10]; 79.9% in experiment [11]; 87.2% in experiment [12]. In addition, the growth in experiment [13] is 81.8%; in [14] it was 112%; in experiment [15], 79.6%; in experiment [16] it was 72.6%; in experiment [17], 2.47% (active); in [18] it was -24.5% (active).
Regarding `O=S(=O)(NCCCNc1nccc(-c2c(-c3ccccc3)nc3sccn23)n1)c1ccc(F)cc1`, the growth in experiment [1] was 19.4%; in experiment [2], 29%; in experiment [3], 44%; in experiment [4] it was 75.1%; in experiment [5] it was 46.4%; in experiment [6], 60.6%. Moreover, the growth in [7] was 14.3%; in experiment [8] it was 23.1%; in [9] it was 23.7%; in experiment [10] it was 56.3%; in experiment [11], 53.8%; in experiment [12], 44.1%. Besides, the growth is 24.9% in experiment [13]; 72.7% in experiment [14]; 26.6% in [15]; 33.1% in experiment [16]; 31.2% in experiment [17]; 38.4% in experiment [18].
Consider `O=C(CN1CCOCC1)Nc1ccc(-c2nc3ccccc3s2)cc1`, for which the growth in [1] is 93.7%; in experiment [2], 103%; in experiment [3] it was 100%; in experiment [4], 101%; in [5] it was 89.5%; in experiment [6], 93%. Also, the growth was 92.7% in [7]; 100% in [8]; 99.9% in experiment [9]; 102% in [10]; 115% in experiment [11]; 101% in experiment [12]. The growth was 95% in experiment [13]; 112% in [14]; 104% in [15]; 99.7% in experiment [16]; 95.5% in [17]; 99.4% in [18].
For `Cc1ccc(S(=O)(=O)NCCCNc2nccc(-c3c(-c4ccccc4)nc4sccn34)n2)cc1`, the growth in [1] was 47%; in [2] it was 18.5%; in experiment [3], 48.4%; in experiment [4], 75.4%; in experiment [5], 63.1%; in experiment [6], 30.9%. Besides, the growth in experiment [7] was 45%; in [8], 36.5%; in experiment [9], 32.6%; in experiment [10] it was 78.5%; in experiment [11], 82.9%; in experiment [12] it was 48.1%. Further, the growth was 33.9% in experiment [13]; 85.8% in experiment [14]; 37.7% in experiment [15]; 47.3% in experiment [16]; 18.5% in [17]; 43.5% in experiment [18].
In the case of `Clc1nc2ccccc2nc1CI`, the growth was 74.9% in [1]; 117% in [2]; 89.2% in [3]; 103% in experiment [4]; 113% in experiment [5]; 89.6% in experiment [6]. In addition, the growth was 83% in experiment [7]; 100% in experiment [8]; 8.23% (active) in experiment [9]; 103% in experiment [10]; 64.3% in experiment [11]; 54.3% in experiment [12]. Also, the growth in experiment [13] is 69.2%; in experiment [14], 166%; in [15], 92.1%; in experiment [16], 97.8%; in [17], -4.61% (active); in [18] it was 20.2%.
Consider `COc1c(NC[C@H]2OC(O)[C@H](O)[C@@H](O)[C@@H]2O)c(=O)c1=O` (stereo not given in full), for which the growth is 107% in [1]; 118% in [2]; 70.9% in [3]; 109% in [4]; 95.4% in experiment [5]; 92.7% in experiment [6]. Further, the growth is 100% in [7]; 96.6% in [8]; 95.5% in experiment [9]; 107% in experiment [10]; 121% in [11]; 101% in experiment [12]. For the same compound, the growth is 86.7% in experiment [13]; 97% in experiment [14]; 105% in [15]; 73% in [19]; 81.2% in experiment [17]; 102% in experiment [18].
As to `COc1ccc(C(=O)/C=C/c2cc(C(=O)c3cc(OC)c(OC)c(OC)c3)ccc2OC)cc1`, the growth was 29.2% in experiment [1]; 27.7% in [2]; 66.7% in experiment [3]; 53.6% in [4]; 52.4% in experiment [5]; 44.5% in experiment [6]. The growth in [7] is 54.4%; in experiment [8], 33.1%; in experiment [9], 27.4%; in experiment [10] it was 35.1%; in experiment [11], 60.8%; in experiment [12], 68.8%. For the same compound, the growth in [13] is 53.7%; in experiment [14] it was 107%; in [15], 41%; in experiment [19], 93.1%; in experiment [17], 5.61% (active); in experiment [18], 10.5%.
As to `O=C(CNC1CCCCC1)Nc1ccc(-c2nc3ccccc3s2)cc1`, the growth was 62.9% in experiment [1]; 62.3% in experiment [2]; 67.3% in experiment [3]; 91% in [4]; 65.1% in experiment [5]; 79.7% in experiment [6]. For the same compound, the growth in experiment [7] is 90.8%; in experiment [8], 96.2%; in experiment [9], 73.9%; in experiment [10], 95.2%; in experiment [11], 105%; in [12], 86.7%. In addition, the growth in [13] was 56.5%; in [14] it was 103%; in [15], 99.1%; in [16] it was 86%; in [17], 77.3%; in [18], 54.1%.
